# Assay results: PubChem BioAssay
# Calls of active or inactive are those of the source.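 How the source made its calls, unless noted: active means visual image review flags a hit and inhibition of aggregation exceeds 20%; inconclusive means visual hit but inhibition at or below 20%; inactive means no hit on visual image review.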
# Experiments:
# [1] = inhibitors of TNFa-induced NFkB p65 translocation, primary screen, imaging, HUVEC, MLSMR starter and 10KST1 sets (AID 438;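 active means inhibition above 20% together with a positive visual image hit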;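 further: compound added about 3h40 before a 20 min TNFalpha stimulation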;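 on inhibition: signal is the nuclear over cytoplasmic p65 intensity ratio per well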); details: HUVEC TNFa-induced p65 nuclear translocation; cell count: measured here: nuclei count (cytotoxicity indicator), at 2.08 µM; inhibition: at 2 µM, stronger effect = higher value, 0% TNFa-plus-vehicle, 100% no-TNFa wells
# [2] = inhibitors of mutant huntingtin aggregation, primary screen, imaging, exon1htt(103Q)mCFP cells, high-content imaging (AID 483); details: exon1htt(103Q)mCFP cell line, aggregate imaging, at 2 µM; inhibition of aggregation: stronger effect = higher value; nuclei count: measured here: cell count, toxicity;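 further: compound exposure lasted 3 days before fixation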;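 on nuclei count: percent of the per-plate median nuclei count of sample wells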
# [3] = inhibitors of E-selectin induction by TNFa, primary screen, imaging, HUVEC, immunofluorescence, MLSMR starter and 10KST1 sets (AID 487;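 active means visually confirmed hit in the image check and inhibition above 20%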;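 on inhibition: signal is fraction of cell area covered by stained E-selectin grains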;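 on nuclei count: 100% = median nuclei count of all wells on the same plate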); details: HUVEC TNFalpha-induced E-selectin immunofluorescence imaging, at 2 µM; inhibition: stronger effect = higher value; nuclei count: measured here: cell number, toxicity
# [4] = target: Voltage-gated potassium channel subunit beta-2 (Rattus norvegicus) (UniProt P62483); assay: KvBeta enzyme negative modulators, primary screen, biochemical, NADPH fluorescence (AID 622;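 active means fluorescence slope higher than the sample average by over 3 SD, cut at about -0.22 in these data, passing the limit was not always enough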;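 further: slope of raw intensity against log time taken from 70 to 1610 s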); details: recombinant KvBeta, 4-cyanobenzaldehyde reduction, at 10 µM, stronger effect = higher value
# [5] = target: Voltage-gated potassium channel subunit beta-2 (Rattus norvegicus) (UniProt P62483); assay: KvBeta positive modulators, primary screen, biochemical, NADPH fluorescence (AID 623;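 active means NADPH fluorescence slope more negative than the mean of all samples by about 3 SD, 99.7% confidence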;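 further: fluorescence intensity change per second fitted from 20 to 320 s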); details: Recombinant KvBeta, NADPH fluorescence decrease slope, 10 min; at 10 µM; stronger effect = lower value
# [6] = target: Alpha-2C adrenergic receptor (Homo sapiens) (UniProt P18825); assay: modulators of alpha2C/GIRK thallium flux, primary screen, cell-based, HEK293 alpha2C/GIRK1/2 (AID 624;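 active means fluorescence slope after compound addition differing from the mean of all screened samples at 99.7% confidence, in either direction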;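 further: slope of fluorescence ratio to pre-addition baseline per second over 15 to 24 s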); details: thallium flux BTC fluorescence, at 10 µM, actives lie on both sides
# [7] = inhibitors of Sendai virus-induced IRF3 signaling, primary screen, TLR/RLR signaling modifier project, cell-based, Sendai virus stimulus, luciferase, 10K MLSCN set (AID 602276;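 active means inhibition at or above 50% at 10 µM; inactive means inhibition below 50%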;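 further: firefly luciferase from ISG56 promoter only with Renilla not read in this screen; 0% = Sendai virus plus DMSO and 100% = medium plus DMSO without virus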); details: HEK293 RL24 IRF3 luciferase reporter, at 10 µM, stronger effect = higher value
# [8] = inhibitors of poly I:C-induced TLR3 signaling, primary screen, cell-based, poly I:C stimulus, luciferase, 10K MLSCN set (AID 602277;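 active means inhibition of the reporter signal at or above 50%; inactive means inhibition below 50%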); details: HEK293-TLR3 RL24 IRF3 luciferase reporter, at 10 µM, stronger effect = higher value
# Sequence of Alpha-2C adrenergic receptor (Homo sapiens) (P18825 whole entry, looked up): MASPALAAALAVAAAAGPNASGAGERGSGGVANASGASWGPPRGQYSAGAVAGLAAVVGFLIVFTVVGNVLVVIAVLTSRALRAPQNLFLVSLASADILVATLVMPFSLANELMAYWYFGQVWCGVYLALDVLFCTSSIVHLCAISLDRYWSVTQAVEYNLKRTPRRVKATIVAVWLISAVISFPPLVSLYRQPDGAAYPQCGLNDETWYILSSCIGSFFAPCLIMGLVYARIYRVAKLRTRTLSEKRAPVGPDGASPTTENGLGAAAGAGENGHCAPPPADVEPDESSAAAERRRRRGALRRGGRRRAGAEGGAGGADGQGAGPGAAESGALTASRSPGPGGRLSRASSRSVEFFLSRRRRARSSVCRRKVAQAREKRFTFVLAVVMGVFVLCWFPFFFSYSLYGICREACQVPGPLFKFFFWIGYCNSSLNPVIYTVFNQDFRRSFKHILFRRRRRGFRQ
# Sequence of Voltage-gated potassium channel subunit beta-2 (Rattus norvegicus) (P62483 whole entry, looked up): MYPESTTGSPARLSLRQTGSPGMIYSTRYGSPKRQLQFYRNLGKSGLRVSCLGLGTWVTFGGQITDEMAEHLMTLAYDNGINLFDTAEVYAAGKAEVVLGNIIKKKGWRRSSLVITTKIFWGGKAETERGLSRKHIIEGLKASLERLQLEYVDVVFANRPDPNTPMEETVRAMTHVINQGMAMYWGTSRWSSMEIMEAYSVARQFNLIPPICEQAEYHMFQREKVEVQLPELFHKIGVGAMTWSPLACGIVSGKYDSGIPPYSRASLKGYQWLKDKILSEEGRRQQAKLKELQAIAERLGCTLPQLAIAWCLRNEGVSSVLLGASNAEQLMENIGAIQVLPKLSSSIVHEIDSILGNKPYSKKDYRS
SMILES,cell count [1],inhibition [1],inhibition of aggregation [2],nuclei count [2] [%],inhibition [3],nuclei count [3] [%],fluorescence slope [4],NADPH fluorescence slope [5],slope [6],inhibition [7],inhibition [8]
CCOC(=O)N1CCN(CC(=O)c2c(C)[nH]c3ccccc23)CC1,349,10.5% (inactive),-5.3% (inactive),92.4,-113% (inactive),143,-0.491 (inactive),-6.3e-05 (inactive),0.00584 (inactive),0.348% (inactive),6.29% (inactive)
O=C(COC(=O)c1cc(-c2ccco2)nc2ccccc12)NCc1ccc2c(c1)OCO2,349,-18.2% (inactive),-7.7% (inactive),54,3.4% (inactive),108,-0.407 (inactive),-1.1e-05 (inactive),0.00558 (inactive),2.9% (inactive),11.8% (inactive)
COc1ccc(C(=O)Oc2c(CN3CCOCC3)cc(Cl)c3cccnc23)cc1OC,601,-2.4% (inactive),-3.9% (inactive),100,-53.1% (inactive),111,-0.533 (inactive),-2.5e-05 (inactive),0.00812 (inactive),-3.08% (inactive),30.9% (inactive)
OC(COc1ccc2ccccc2c1)CN1CCOCC1 (stereo not drawn),780,4.7% (inactive),3.4% (inactive),83,-44.7% (inactive),95.6,-0.441 (inactive),-8.9e-05 (inactive),0.00562 (inactive),3.23% (inactive),11.9% (inactive)
COc1cccc(-c2nc3n(n2)C(c2ccccc2Cl)C(C(N)=O)=C(C)N3)c1 (stereo not drawn),595,-0.8% (inactive),-7.2% (inactive),114,-26.6% (inactive),103,-0.393 (inactive),1.7e-05 (inactive),0.00613 (inactive),12.1% (inactive),38.1% (inactive)
Cc1cccnc1-n1c(CCN2C(=O)c3ccccc3C2=O)nc2ccccc2c1=O,359,-5.4% (inactive),12.7% (inactive),84.4,-12.9% (inactive),83.7,-0.327 (inactive),-7.6e-06 (inactive),0.00629 (inactive),2.74% (inactive),2.5% (inactive)
CCOc1ccc(NC(=O)CN2C(=O)C3CCCN3C2=O)cc1 (stereo not drawn),551,-13.7% (inactive),-2.3% (inactive),102,-48.6% (inactive),110,-0.572 (inactive),1.4e-05 (inactive),0.00647 (inactive),3.2% (inactive),8.26% (inactive)
CCOC(=O)c1ccc(N2C(=O)CC(NC3CCN(C(=O)c4ccc(F)cc4)CC3)C2=O)cc1 (stereo not drawn),699,8.6% (inactive),7.9% (inactive),102,-30.3% (inactive),98.3,-0.416 (inactive),2.4e-05 (inactive),0.00425 (inactive),-1.5% (inactive),-3.21% (inactive)
Cc1cc(Cl)c(S(=O)(=O)Nc2ccc3c(c2)OCCO3)cc1OCC(N)=O,526,1.8% (inactive),-7.1% (inactive),106,-79.1% (inactive),113,-0.516 (inactive),1.1e-05 (inactive),0.00485 (inactive),32.8% (inactive),30.7% (inactive)
O=C(CCCNS(=O)(=O)c1ccccc1)NCc1ccco1,242,-6.9% (inactive),22.9% (inactive),80.7,27.9% (inactive),80.8,-0.425 (inactive),-1.4e-05 (inactive),0.00453 (inactive),12.9% (inactive),10.4% (inactive)
CCC1CCCCN1C(=O)CSc1nnc(-c2ccco2)o1 (stereo not drawn),368,4.2% (inactive),-17.6% (inactive),100,-80.6% (inactive),104,-0.487 (inactive),-7.3e-05 (inactive),0.00444 (inactive),-35.7% (inactive),-88.3% (inactive)
O=C(O)c1cc(-c2ccccc2Cl)n[nH]1,240,8% (inactive),-10.1% (inactive),109,-51% (inactive),97.9,-0.604 (inactive),-2e-05 (inactive),0.00669 (inactive),11.2% (inactive),22.8% (inactive)
O=C(Nc1ccc2c(c1)nc1n2CCN(Cc2ccccc2)C1)c1cccs1,420,-13.3% (inactive),6.4% (inactive),89.3,11.1% (inactive),73.9,-0.461 (inactive),-0.000271 (inactive),0.00505 (inactive),-17.8% (inactive),-84.2% (inactive)
CSc1nc2c(c(=O)n1C)SC(C)C2 (stereo not drawn),612,8.7% (inactive),-10.1% (inactive),111,-32.9% (inactive),115,-0.567 (inactive),-4.8e-05 (inactive),0.00545 (inactive),4.05% (inactive),31.4% (inactive)
O=C(O)CCc1ccc(-c2cccs2)o1,314,-7.8% (inactive),-10.2% (inactive),103,-23.1% (inactive),118,-0.366 (inactive),-0.00014 (inactive),0.00568 (inactive),16.2% (inactive),27% (inactive)
O=C(C1CCN(c2nnnn2-c2ccccc2)CC1)N1CCN(c2ccccc2)CC1,618,-33.7% (inactive),-1.1% (inactive),98.3,-35.9% (inactive),112,-0.602 (inactive),-5.4e-05 (inactive),0.00667 (inactive),8.57% (inactive),22.4% (inactive)
C=CCn1c(SCn2nnc3ccccc3c2=O)nnc1-c1ccc(Br)cc1,447,-8.7% (inactive),6% (inactive),67.5,-30.7% (inactive),110,-0.328 (inactive),-5.6e-05 (inactive),0.00508 (inactive),-1.43% (inactive),-21.1% (inactive)
NCCCCCc1nnc(SC/C=C/c2ccccc2)o1,396,-9.8% (inactive),3% (inactive),69.1,20.9% (inactive),94,-0.488 (inactive),-4.2e-05 (inactive),0.00602 (inactive),14.3% (inactive),12.7% (inactive)
COCCN(C(=O)CCC(=O)Nc1ccccn1)C(C(=O)NC1CCCC1)c1ccc(OC)cc1 (stereo not drawn),528,-26.5% (inactive),16.1% (inactive),105,-44.5% (inactive),92,-0.395 (inactive),-9e-05 (inactive),0.00514 (inactive),1.15% (inactive),23.2% (inactive)
COc1ccc(C2C3=C(CCCC3=O)Nc3nc(SCc4ccccc4)nn32)cc1OC (stereo not drawn),665,-12.9% (inactive),9.2% (inactive),91.2,32.2% (inactive),105,-0.335 (inactive),-6.9e-05 (inactive),0.00626 (inactive),6.77% (inactive),14.4% (inactive)
O=C(CS(=O)CC(=O)Nc1cccc2c1CCCC2)Nc1ccc(F)cc1 (stereo not drawn),210,2.1% (inactive),-8.6% (inactive),84.1,26.9% (inactive),80.2,-0.621 (inactive),1e-05 (inactive),0.00343 (inactive),12.7% (inactive),18.9% (inactive)
COc1cc(C2CC(=O)NC3=C2C(=O)CC(C)(C)C3)ccc1O (stereo not drawn),380,-2.2% (inactive),6.5% (inactive),101,2.8% (inactive),105,-0.41 (inactive),-4.2e-05 (inactive),0.00203 (inactive),1.82% (inactive),16.2% (inactive)
Cc1ccc(-c2nc3ccccc3[nH]2)s1,362,-13.1% (inactive),-2.5% (inactive),95.2,-72.7% (inactive),101,-0.277 (inactive),-1.4e-05 (inactive),0.00551 (inactive),-45.9% (inactive),-155% (inactive)
Cc1ccccc1NC(=O)CN1CCC(NC(=O)Nc2ccccc2)CC1,516,-1.9% (inactive),25.9% (inactive),68,-121% (inactive),93,-0.292 (inactive),-4.8e-05 (inactive),0.00566 (inactive),9.37% (inactive),9.34% (inactive)
Cc1ccc(C)c(NC(=O)CC(NCCCN2CCOCC2)C(=O)O)c1 (stereo not drawn),494,-13.6% (inactive),2.6% (inactive),71.5,-34.4% (inactive),81.2,-0.512 (inactive),3.9e-05 (inactive),0.00589 (inactive),19.6% (inactive),20.7% (inactive)
Nc1nc2ccccc2n1C(=O)CCc1ccccc1,663,-1.2% (inactive),-11.5% (inactive),69,-36.3% (inactive),125,-0.396 (inactive),-3.8e-05 (inactive),0.0047 (inactive),-24.1% (inactive),-73.1% (inactive)
CCCOC(=O)CSc1nc(N)c(C#N)c(CC)c1C#N,377,3.3% (inactive),18% (inactive),97.7,-97.1% (inactive),113,-0.532 (inactive),-2.3e-05 (inactive),0.00456 (inactive),-7.11% (inactive),-13.9% (inactive)
CCOC(=O)CNC(=O)CSc1nc(N)cc(N)n1,434,5.1% (inactive),-0.1% (inactive),106,-62.6% (inactive),108,-0.385 (inactive),2.9e-05 (inactive),0.00537 (inactive),1.91% (inactive),8.68% (inactive)
